The full list was thinned out, with the strongest signals kept by preference.
Legend:
Test in all cases: glycan array binding signal (z-score within array); higher = stronger binding
[1] = system: Fuc(a1-2)Gal(b1-3)GalNAc(b1-3)Gal(b1-4)Glc; conditions: glycan notation: IUPAC condensed, linker removed
Summary of the method: (§1)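 Glycan array data came from 3228 arrays in the Consortium for Functional Glycomics database, and only arrays with an available protein sequence were kept. Glycan names were put into IUPAC-condensed notation, and columns mapping to the same glycan were averaged. The binding signal is a within-array Z-score, averaged across arrays of one protein sequence run at different concentrations or buffers and across linkers. A negative Z-score can be read as non-binding.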

[2] = system: Fuc(a1-2)Gal(b1-3)GlcNAc(b1-3)Gal(b1-4)Glc; conditions: glycan notation: IUPAC condensed, linker removed
Summary of the method: as §1

[3] = system: Fuc(a1-2)Gal(b1-3)GalNAc(b1-3)Gal(a1-4)Gal(b1-4)Glc; conditions: glycan notation: IUPAC condensed, linker removed
Summary of the method: as §1

[4] = system: Fuc(a1-2)Gal(b1-3)GalNAc(b1-4)[Neu5Ac(a2-3)]Gal(b1-4)Glc; conditions: glycan notation: IUPAC condensed, linker removed
Summary of the method: as §1

[5] = system: Fuc(a1-2)Gal(b1-3)GalNAc(a1-3)[Fuc(a1-2)]Gal(b1-4)GlcNAc; conditions: glycan notation: IUPAC condensed, linker removed
Summary of the method: as §1

[6] = system: Fuc(a1-2)Gal(b1-3)GlcNAc(b1-3)[Gal(b1-4)GlcNAc(b1-6)]Gal(b1-4)Glc; conditions: glycan notation: IUPAC condensed, linker removed
Summary of the method: as §1

Fuc(a1-2)Gal(b1-3)GalNAc = conditions: glycan notation: IUPAC condensed, linker removed
Summary of the method: as §1

[7] = system: Fuc(a1-2)Gal(b1-3)GalNAc(a1-3)[Fuc(a1-2)]Gal(b1-4)Glc; conditions: glycan notation: IUPAC condensed, linker removed
Summary of the method: as §1

[8] = system: Fuc(a1-2)Gal(b1-3)GalNAc(b1-3)Gal; conditions: glycan notation: IUPAC condensed, linker removed
Summary of the method: as §1

Fuc(a1-2)Gal(b1-4)Glc6S = conditions: glycan notation: IUPAC condensed, linker removed
Summary of the method: as §1

Fuc(a1-2)Gal(b1-3)GlcNAc = conditions: glycan notation: IUPAC condensed, linker removed
Summary of the method: as §1

[9] = system: Fuc(a1-2)Gal(b1-3)[Fuc(a1-4)]GlcNAc(b1-2)Man(a1-3)[Fuc(a1-2)Gal(b1-3)[Fuc(a1-4)]GlcNAc(b1-2)Man(a1-6)]Man(b1-4)GlcNAc(b1-4)GlcNAc; conditions: glycan notation: IUPAC condensed, linker removed
Summary of the method: as §1

[10] = system: Fuc(a1-2)Gal(b1-3)GlcNAc(b1-2)Man(a1-3)[Fuc(a1-2)Gal(b1-3)GlcNAc(b1-2)Man(a1-6)]Man(b1-4)GlcNAc(b1-4)GlcNAc; conditions: glycan notation: IUPAC condensed, linker removed
Summary of the method: as §1

[11] = system: Fuc(a1-2)Gal(b1-3)[Fuc(a1-4)]GlcNAc(b1-2)Man(a1-3)[Fuc(a1-2)Gal(b1-3)[Fuc(a1-4)]GlcNAc(b1-2)Man(a1-3)]Man(b1-4)GlcNAc(b1-4)GlcNAc; conditions: glycan notation: IUPAC condensed, linker removed; mutation: R125K
Summary of the method: as §1

[12] = system: Fuc(a1-2)Gal(b1-4)Fuc(a1-3)]GlcNAc(b1-2)Man(a1-3)[Fuc(a1-2)Gal(b1-4)[Fuc(a1-3)]GlcNAc(b1-2)Man(a1-6)]Man(b1-4)GlcNAc(b1-4)GlcNAc; conditions: glycan notation: IUPAC condensed, linker removed; mutation: R125K
Summary of the method: as §1

[13] = system: Fuc(a1-2)Gal(b1-3)GlcNAc(b1-3)[Neu5Ac(a2-6)Gal(b1-4)GlcNAc(b1-6)]Gal(b1-4)Glc; conditions: glycan notation: IUPAC condensed, linker removed
Summary of the method: as §1

[14] = system: Fuc(a1-2)Gal(b1-3)[Fuc(a1-4)]GlcNAc(b1-3)[Gal(b1-4)GlcNAc(b1-6)]Gal(b1-4)Glc; conditions: glycan notation: IUPAC condensed, linker removed
Summary of the method: as §1

[15] = system: Fuc(a1-2)Gal(b1-3)[Fuc(a1-4)]GlcNAc; conditions: glycan notation: IUPAC condensed, linker removed
Summary of the method: as §1

[16] = system: Fuc(a1-2)Gal(b1-4)GlcNAc(b1-2)Man(a1-3)[Fuc(a1-2)Gal(b1-4)GlcNAc(b1-2)Man(a1-6)]Man(b1-4)GlcNAc(b1-4)GlcNAc; conditions: glycan notation: IUPAC condensed, linker removed
Summary of the method: as §1

[17] = system: Fuc(a1-2)Gal(b1-3)[Fuc(a1-4)]GlcNAc(b1-2)Man(a1-6)[Fuc(a1-2)Gal(b1-3)[Fuc(a1-4)]GlcNAc(b1-2)Man(a1-3)]Man(b1-4)GlcNAc(b1-4)[Fuc(a1-6)]GlcNAc; conditions: glycan notation: IUPAC condensed, linker removed
Summary of the method: as §1

Sequence of CHI3L1 (Homo sapiens), P36222 (P36222 whole entry): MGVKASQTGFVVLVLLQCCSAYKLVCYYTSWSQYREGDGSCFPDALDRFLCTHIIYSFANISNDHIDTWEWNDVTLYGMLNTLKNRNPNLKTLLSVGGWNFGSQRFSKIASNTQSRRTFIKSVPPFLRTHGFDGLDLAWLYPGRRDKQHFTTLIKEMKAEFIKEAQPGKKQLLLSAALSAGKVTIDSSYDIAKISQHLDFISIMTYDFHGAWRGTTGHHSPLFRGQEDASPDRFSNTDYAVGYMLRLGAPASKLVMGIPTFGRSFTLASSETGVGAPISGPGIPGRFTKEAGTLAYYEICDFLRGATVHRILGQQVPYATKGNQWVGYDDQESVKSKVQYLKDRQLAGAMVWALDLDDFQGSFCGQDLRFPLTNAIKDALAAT
Sequence of PILRb (Mus musculus), Q2YSF2 (Q2YSF2 entry or part of it): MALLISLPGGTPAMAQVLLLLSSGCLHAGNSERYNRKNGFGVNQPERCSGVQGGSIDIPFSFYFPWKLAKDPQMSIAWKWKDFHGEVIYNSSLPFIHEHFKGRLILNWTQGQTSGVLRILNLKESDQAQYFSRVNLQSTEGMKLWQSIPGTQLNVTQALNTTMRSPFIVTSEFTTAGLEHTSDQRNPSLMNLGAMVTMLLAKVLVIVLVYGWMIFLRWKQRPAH
Sequence of PILRa (Mus musculus), Q2YSF3 (Q2YSF3 entry or part of it): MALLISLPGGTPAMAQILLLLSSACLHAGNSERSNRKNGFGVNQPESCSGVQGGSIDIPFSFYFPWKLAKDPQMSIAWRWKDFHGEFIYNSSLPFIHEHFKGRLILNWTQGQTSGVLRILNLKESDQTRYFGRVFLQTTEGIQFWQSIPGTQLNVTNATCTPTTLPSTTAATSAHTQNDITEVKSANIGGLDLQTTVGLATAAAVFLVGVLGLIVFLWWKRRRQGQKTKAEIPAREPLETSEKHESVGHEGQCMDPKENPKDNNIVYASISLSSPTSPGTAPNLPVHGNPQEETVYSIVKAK
Sequence of Avaren (Actinomycete K97) (chain, as listed by the source): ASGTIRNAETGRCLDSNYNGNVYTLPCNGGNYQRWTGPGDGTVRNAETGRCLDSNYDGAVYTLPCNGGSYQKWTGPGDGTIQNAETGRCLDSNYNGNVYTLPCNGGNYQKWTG
Sequence of C3b (Homo sapiens), P01024 (P01024 23-667): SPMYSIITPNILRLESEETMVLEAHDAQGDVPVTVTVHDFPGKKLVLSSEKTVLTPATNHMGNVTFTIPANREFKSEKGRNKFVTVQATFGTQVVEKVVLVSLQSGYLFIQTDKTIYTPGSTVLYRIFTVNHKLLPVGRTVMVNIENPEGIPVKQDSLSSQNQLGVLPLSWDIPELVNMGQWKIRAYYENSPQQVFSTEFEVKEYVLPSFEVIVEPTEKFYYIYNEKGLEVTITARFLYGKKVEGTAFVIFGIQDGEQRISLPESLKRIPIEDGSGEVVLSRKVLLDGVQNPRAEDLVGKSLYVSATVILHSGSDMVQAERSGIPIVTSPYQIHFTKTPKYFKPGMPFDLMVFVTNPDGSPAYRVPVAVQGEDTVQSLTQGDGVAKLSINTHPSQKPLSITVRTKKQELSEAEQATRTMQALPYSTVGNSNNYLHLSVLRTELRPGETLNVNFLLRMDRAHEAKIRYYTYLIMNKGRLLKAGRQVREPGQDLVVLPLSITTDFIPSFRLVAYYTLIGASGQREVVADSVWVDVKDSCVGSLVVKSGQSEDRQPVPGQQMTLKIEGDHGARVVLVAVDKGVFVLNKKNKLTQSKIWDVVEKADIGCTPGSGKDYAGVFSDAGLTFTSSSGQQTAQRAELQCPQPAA
Sequence of 6RG (Lolium perenne) (chain, as listed by the source): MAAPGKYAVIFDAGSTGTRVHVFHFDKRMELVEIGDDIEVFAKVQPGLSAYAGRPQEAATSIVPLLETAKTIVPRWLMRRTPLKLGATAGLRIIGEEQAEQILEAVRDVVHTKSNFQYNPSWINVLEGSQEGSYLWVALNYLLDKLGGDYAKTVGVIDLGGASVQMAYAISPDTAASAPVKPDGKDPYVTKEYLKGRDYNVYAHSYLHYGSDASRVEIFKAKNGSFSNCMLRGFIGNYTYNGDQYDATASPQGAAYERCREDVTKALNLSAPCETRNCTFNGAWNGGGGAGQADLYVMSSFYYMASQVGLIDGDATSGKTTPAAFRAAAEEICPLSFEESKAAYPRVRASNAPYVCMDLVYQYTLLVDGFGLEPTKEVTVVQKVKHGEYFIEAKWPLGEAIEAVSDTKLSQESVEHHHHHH
Sequence of Regenerating Gene IV (Homo sapiens), Q9BYZ8 (Q9BYZ8 whole entry, looked up): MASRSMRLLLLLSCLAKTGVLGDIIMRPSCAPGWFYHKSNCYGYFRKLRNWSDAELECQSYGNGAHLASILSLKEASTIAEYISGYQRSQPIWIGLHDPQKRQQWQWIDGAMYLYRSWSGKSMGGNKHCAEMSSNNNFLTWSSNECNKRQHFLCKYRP
Sequence of CHT (Homo sapiens) (chain, as listed by the source): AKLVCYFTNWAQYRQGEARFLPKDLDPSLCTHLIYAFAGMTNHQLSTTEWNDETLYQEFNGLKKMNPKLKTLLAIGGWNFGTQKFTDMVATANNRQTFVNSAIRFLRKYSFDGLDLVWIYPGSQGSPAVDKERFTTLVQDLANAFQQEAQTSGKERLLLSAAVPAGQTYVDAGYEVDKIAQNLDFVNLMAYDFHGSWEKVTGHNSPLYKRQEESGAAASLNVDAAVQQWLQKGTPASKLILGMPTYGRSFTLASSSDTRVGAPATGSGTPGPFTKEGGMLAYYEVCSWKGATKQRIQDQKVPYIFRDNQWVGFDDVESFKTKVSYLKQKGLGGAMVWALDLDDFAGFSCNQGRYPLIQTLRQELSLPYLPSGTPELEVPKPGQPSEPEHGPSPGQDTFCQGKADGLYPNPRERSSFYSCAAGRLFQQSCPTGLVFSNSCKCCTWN
Sequence of Aggrecan (Rattus norvegicus), NP_071526 (chain, as listed by the source): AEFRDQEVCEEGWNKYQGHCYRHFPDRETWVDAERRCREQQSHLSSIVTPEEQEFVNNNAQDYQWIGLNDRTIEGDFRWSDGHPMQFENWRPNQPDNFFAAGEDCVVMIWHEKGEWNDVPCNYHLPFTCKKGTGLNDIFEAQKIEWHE

With 6RG (Lolium perenne) the “glycan array binding signal (z-score)” value [1] was 7.3 and the “glycan array binding signal (z-score)” value [2] was 6.52.

For Aggrecan (Rattus norvegicus), NP_071526, the “glycan array binding signal (z-score)” value [3] was -0.123.

With C3b (Homo sapiens), P01024 the “glycan array binding signal (z-score)” value [3] was 0.194 and the “glycan array binding signal (z-score)” value [4] was 0.329.

For Avaren (Actinomycete K97), the “glycan array binding signal (z-score)” value [5] was -0.138 and the “glycan array binding signal (z-score)” value [6] was -0.128.

For CHT (Homo sapiens), the “glycan array binding signal (z-score)” value (Fuc(a1-2)Gal(b1-3)GalNAc; mutation: D138V, E140I) was 0.451.

For PILRa (Mus musculus), Q2YSF3, the “glycan array binding signal (z-score)” value [7] was 0.037, the “glycan array binding signal (z-score)” value [8] was 0.134 and the “glycan array binding signal (z-score)” value (Fuc(a1-2)Gal(b1-3)GalNAc) was -0.151. For the same substance, the “glycan array binding signal (z-score)” value [2] was -0.127 and the “glycan array binding signal (z-score)” value [6] was -0.176.

With “Regenerating Gene IV (Homo sapiens), Q9BYZ8” the “glycan array binding signal (z-score)” value (Fuc(a1-2)Gal(b1-4)Glc6S) was 2.53.

With PILRb (Mus musculus), Q2YSF2 the “glycan array binding signal (z-score)” value [3] was -0.245, the “glycan array binding signal (z-score)” value (Fuc(a1-2)Gal(b1-3)GlcNAc) was -0.281 and the “glycan array binding signal (z-score)” value [9] was 2.44.

Siglec-8 (Homo sapiens), Q9NYZ4 was tested, and the “glycan array binding signal (z-score)” value ([7]; mutation: R125K) was 0.206, the “glycan array binding signal (z-score)” value ([3]; mutation: R125K) was -0.14 and the “glycan array binding signal (z-score)” value (Fuc(a1-2)Gal(b1-3)GalNAc; mutation: R125K) was -0.339. The “glycan array binding signal (z-score)” value [10] was 0.028, the “glycan array binding signal (z-score)” value [11] was 1.44 and the “glycan array binding signal (z-score)” value [12] was 2.42.

With MpAFP RI GFP (Marinomonas primoryensis) the “glycan array binding signal (z-score)” value [13] was -0.127, the “glycan array binding signal (z-score)” value [14] was -0.303 and the “glycan array binding signal (z-score)” value [15] was -0.05. For the same substance, the “glycan array binding signal (z-score)” value [16] was -0.295.

CHI3L1 (Homo sapiens), P36222 was tested, and the “glycan array binding signal (z-score)” value [10] was -0.032, the “glycan array binding signal (z-score)” value [17] was 0.653 and the “glycan array binding signal (z-score)” value [15] was 5.09.
